This is a sample that favours compounds with a hit; in the whole collection about 8% have one here.
MCF10A rereplic = DNA re-replication induction in MCF 10a cells; MCF 10A DNA re-replication, Hoechst nuclear intensity, 48 h; Potency, µM (top dose mostly 46.1 µM), for inactives: at the top dose activity, positive = re-replication, actives largely listed as activators; 2.9% of 350,000 active; AID 624296; also: % of control where 0% means no effect; nearly all actives have a fitted effect of over 50% in size
SW480 rerep = induces DNA re-replication in SW480 colon adenocarcinoma cells. SW480 DNA re-replication, Hoechst DNA content imaging, 48 h. Potency, µM (highest dose often 46.1 µM), inactives show at the highest dose re-replication activation, usual class: activators. 1.8% of 340,000 active; also: % of control where 0% means no effect; nearly all actives have a fitted effect of over 55% in size
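Image-based DNA-content assay: after two days of treatment, nuclei were labelled with the DNA dye Hoechst and imaged, and hits were compounds raising the count of nuclei showing high fluorescence intensity.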
KB-V1 MDR tox = KB-V1 MDR subline cytotoxicity | 3.4% of 400,000 active | Potency, µM (series often up to 46.1 µM), most hits filed as cytotoxic | KB-V1 MDR cells viability, CellTiter-Glo, 72 h; also: % is scaled to controls: 0 for no effect and ±100 for the full control effect; nearly all actives have a fitted effect of over 60% in size
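KB-V1 cells (P-gp-expressing MDR subline of KB-3-1) in phenol-red-free DMEM with 10% FBS were exposed to library compounds over a concentration series for 72 h at 37 degrees C. Viability read by CellTiter-Glo luminescence; concentration-effect curves fitted after normalization.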
HT1080 IDH1KD tx = kills HT-1080 cells with IDH1 knockdown; HT-1080 IDH1 knockdown viability, ATP luminescence, 48 h; AID 686971; Potency, µM (highest dose often 46.1 µM), without a hit: top-dose activity, negative = toxicity, most hits filed as cytotoxic; 2% of 360,000 active;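 also: 0% = DMSO wells and -100% = cell-free medium wells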
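Using the IDH1-knockdown HT-1080 line run in the same batch and compound series as the NT line, viability after 48 h at 37 °C was determined by CellTiter-Glo luminescence and expressed as % activity.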
HT1080NT lethal = kills 2HG-producing HT-1080-NT fibrosarcoma cells | Potency, µM (highest dose often 46.1 µM), for the others: at the highest dose activity, negative = less viability, most hits filed as cytotoxic | HT-1080-NT fibrosarcoma viability, CellTiter-Glo ATP luminescence, 48 h | 1.6% of 360,000 active;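 also: NT is the 2HG producing partner of a matched IDH1 knockdown line; 0% = DMSO-treated cells and -100% = media-only wells without cells; nearly all actives have a fitted effect of over 55% in size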
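A 48-hour cytotoxicity screen used HT-1080-NT cells plated 2 hours before compound delivery. ATP-based CellTiter-Glo luminescence measured viability, normalized to DMSO and no-cell controls.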
KB-3-1 cytotox = KB-3-1 parental cell cytotoxicity; KB-3-1 viability, CellTiter-Glo ATP luminescence, 72 h; Potency, µM (top dose mostly 46.1 µM), hits mostly cytotoxic; 1.4% of 400,000 active; also: % is scaled to controls: 0 for no effect and ±100 for the full control effect; nearly all actives have a fitted effect of over 60% in size
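Here the drug-naive KB-3-1 line serves as comparator for MDR sub-line selectivity; cells received compound titrations, 72 h at 37 °C, then CellTiter-Glo readout.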
An asterisk follows results filed as active; i = inactive; ? = inconclusive; . = no result shown. Calls follow the shape of the dose curve; as a rule, active = well fitted curve in the direction sought with a large enough effect; inconclusive = small, poorly fitted or top-dose-only effect, or another doubt; inactive = no such curve, though single readings can be large; an effect the other way counts as inactive or inconclusive. Potency is read from the fitted curve at half-maximal effect.

SMILES	MCF10A rereplic	SW480 rerep	KB-V1 MDR tox	HT1080 IDH1KD tx	HT1080NT lethal	KB-3-1 cytotox
CCS(=O)(=O)CCSc1nc(-c2ccc(Br)cc2)cc(-c2ccccc2)c1C#N	.	.	i	.	.	i
CCCCOc1ncnc2c1[nH]c1ccccc12	20.7%	24.3%	i	14.6µM*	-17.5%	?
CC(C)(C)C(=O)NC(Nc1cccc2cccnc12)C(Cl)(Cl)Cl (centres undefined)	20.6µM*	23.1µM*	?	-26.4%	-26.5%	i
CCOc1ccc(N(CC(=O)NCc2ccc(C)cc2)S(=O)(=O)c2c(C)noc2C)cc1	.	.	i	.	.	i
Cc1cc(C)c2nc(N3CCCC(C(=O)NCc4cccc(Br)c4)C3)sc2c1 (centres undefined)	.	.	i	.	.	i
O=C(Cc1cccc2ccccc12)NO	.	.	.	8.3%	-0.2%	.
CC(=O)Nc1ccc(-c2ccnc3c2CC(C)(C(=O)Nc2ccccc2)O3)cc1 (centres undefined)	.	.	?	?	?	i
CCC(=O)N1c2ccccc2C(C)(c2ccccc2)CC1(C)C (centres undefined)	.	.	i	.	.	i
CCCCNC(=O)C(=O)Nc1ccc2c(c1)N(S(=O)(=O)c1cccs1)CCC2	.	.	2.31µM*	8.2µM*	?	2.06µM*
S=C(Nc1ccccc1Cl)N1CCCCCC1	-16.9%	1.4%	i	7.6%	23.6%	i
Cc1ccc(S(=O)(=O)CC(=O)c2ccccc2)cc1	-0.8%	-0.4%	i	19.7%	14.2%	i
COc1ccc(-c2cc(C(=O)O)c3ccccc3n2)c(OC)c1	24.5%	2.0%	i	-9.5%	-4.0%	i
CCCCCCCCOC(=O)c1c(CSC(=N)N)n(C)c2cc(Br)c(OC(C)=O)cc12	3.26µM*	?	?	?	?	i
C=CC(=O)Oc1ccc(N2Cc3ccccc3C2=O)cc1	?	11.6µM*	i	-6.3%	0.8%	i
O=C(C1=C[C@H](c2csc3ccccc23)C[C@H](OCc2ccc(CO)cc2)O1)N1CCCCCCC1	23.1µM*	1.4%	i	-22.3%	-22.4%	i
C=CCN1CC(c2nc3ccccc3n2CCOc2ccccc2)CC1=O (centres undefined)	-6.3%	-5.9%	14.6µM*	2.7%	-0.1%	i
COc1ccc(-c2cc3nc(-c4ccc(C)cc4)cc(C(F)(F)F)n3n2)cc1	.	.	?	.	.	i
COc1ccc(C2CC(c3ccc4ccccc4c3)=NN2C(=O)CNC2CCCCC2)cc1 (centres undefined)	?	?	?	?	23.1µM*	i
CC1(C)Cc2c(c(N3CCCCC3)[nH]c(=S)c2C#N)CS1	?	-4.8%	11.6µM*	13.9%	5.1%	i
O=C1c2cccc3c(N4CCCCC4)ccc(c23)C(=O)N1c1ccccc1O	5.8µM*	18.4µM*	i	-7.5%	-9.8%	i
O=C(Cn1cnc2c(oc3nc4c(cc32)CCCC4)c1=O)Nc1ccccc1	?	?	i	13.3%	-2.5%	i
Cc1cc(Cl)ccc1OCC(=O)N1CCCN(C(=O)COc2ccc(Cl)cc2C)CC1	?	-0.9%	5.8µM*	-28.1%	-17.6%	?
COc1ccccc1-c1noc(-c2ccc(N(C)Cc3ccccc3)c([N+](=O)[O-])c2)n1	.	.	i	.	.	i
CC(=O)Nc1ccc(S(=O)(=O)N2c3ccc(F)cc3CCC2C)cc1 (centres undefined)	?	18.4µM*	i	20.6µM*	?	9.2µM*
CC1CCc2c(sc3nc(C4CC4)nc(N4CCN(C(=O)c5ccco5)CC4)c23)C1 (centres undefined)	16.4µM*	?	?	23.1µM*	?	?
SMILES	MCF10A rereplic	SW480 rerep	KB-V1 MDR tox	HT1080 IDH1KD tx	HT1080NT lethal	KB-3-1 cytotox
CCOC(=O)c1ccc(NC(=O)CCc2c(C)nc3c(c(C)nn3C)c2C)cc1	.	.	i	.	.	i
O=Cc1c(NCc2ccco2)nc2ccccn2c1=O	-1.1%	-8.5%	i	-0.1%	-2.2%	i
Cc1oc2c(c1C(=O)c1ccccc1)C(=O)C(=O)c1ccccc1-2	?	?	i	18.4µM*	18.4µM*	?
Cn1cnc2c(=O)oc3ccc(S(=O)(=O)N4CCN(c5cccc(Cl)c5)CC4)cc3c21	.	.	i	.	.	i
CCOc1ccc(S(=O)(=O)NCCC(=O)N2CCN(Cc3ccccc3)CC2)cc1	10.1%	0.1%	?	-11.5%	4.3%	i
CC(C)n1cc(/C=C/c2cc[n+](C)cc2)c2ccccc21	6.51µM*	18.4µM*	i	9.2µM*	?	1.3µM*
CCOC(=O)C(C(=O)OCC)C(Nc1ccccc1)c1ccccc1 (centres undefined)	20.6µM*	1.0%	i	?	?	i
Cc1ccc(NC(=O)c2cc(=O)c3ccccc3o2)cc1S(=O)(=O)N1CCOCC1	1.0%	-14.6%	16.4µM*	-6.1%	-16.6%	i
CCN(CC)C(=S)NC(=O)c1ccc(Cl)cc1Cl	-2.0%	-2.9%	i	3.55µM*	7.08µM*	i
COc1ccc(OC)c(NC(=O)COCc2cc(-c3ccco3)on2)c1	.	.	i	.	.	i
O=C(CSc1nnc(-c2ccc(Cl)cc2)o1)N1CCc2ccccc21	.	.	i	.	.	i
CCOc1ccccc1NC(=O)CSc1cn[nH]n1	16.4µM*	-59.4%	i	2.8%	-11.4%	i
CCOc1cc(C#N)c(NC(=O)c2cccc(S(=O)(=O)N3CCOCC3)c2)cc1OCC	.	.	i	.	.	i
Cc1ccc(/C=C/c2ccc3cccc(O)c3n2)s1	25.3%	?	i	-21.8%	-21.2%	?
Cc1cccc(Nc2nc(NCc3ccco3)nc(N)c2[N+](=O)[O-])c1	20.2%	11.8%	i	-9.8%	0.2%	i
CCC(C)NCCOCCOc1ccccc1-c1ccccc1 (centres undefined)	17.9%	?	i	?	?	i
CCC(C)c1ccc(OCC(=O)Nc2ccc(-c3nc4ncccc4o3)cc2)cc1 (centres undefined)	.	.	i	.	.	i
COc1ccc(N2CCN(C(=O)Cn3cncn3)CC2)cc1	1.2%	-3.8%	i	13.4%	2.7%	i
CCOc1ccccc1NC(=O)c1ccccc1-c1ccccc1	10.4%	?	i	2.3%	-3.4%	i
O=C(NCc1cccnc1)C1CC2c3ccccc3C1c1ccccc12 (centres undefined)	5.6%	-0.1%	i	-0.1%	-2.3%	i
CC(C)c1ccc(NC(=O)Nc2nc(C(N)COCc3ccccc3)cs2)cc1 (centres undefined)	.	.	?	?	20.6µM*	?
